Source: PMC12136788
Where a chain is given by its changes, count along the chain named. Whole data set: some 5,800 sequences, median “enrichment r” near 0.68, cut for the highest 2% near 11. The sample holds the highest values, similar sequences and a random draw of the others, so the mix is not that of the screen.

T1: UNK ZnF1-6 (called full-length) (human, UniProt Q9C0B0 30-357)
T1 sequence: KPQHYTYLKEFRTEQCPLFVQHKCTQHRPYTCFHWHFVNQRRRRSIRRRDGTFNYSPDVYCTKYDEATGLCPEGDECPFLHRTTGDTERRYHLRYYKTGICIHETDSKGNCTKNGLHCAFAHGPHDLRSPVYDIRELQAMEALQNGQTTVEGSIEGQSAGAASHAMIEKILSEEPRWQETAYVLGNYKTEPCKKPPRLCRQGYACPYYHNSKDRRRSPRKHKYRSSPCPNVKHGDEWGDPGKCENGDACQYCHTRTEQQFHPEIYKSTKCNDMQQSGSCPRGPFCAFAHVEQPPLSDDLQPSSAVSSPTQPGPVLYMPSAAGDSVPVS

B1: ENSG00000099904:stop:overlap|stop_codon|ENSG00000099904|stop_codon|NA|stop_codon (ssRNA)
RNA: GGGAGUUCUACAGUCCGACGAUCGGGCCAUGUGCCGCCUGCACUUGGCUGCCUCCAGUCUUUUCCCCAGCCUCUCGGGGCCCUAGCAGGAUGACAAGUAGGCGGCUCUGGGGCCCAGGACAGCCCAGCUGGGGACCCAGGAGGCAACAGAGGAUUGAGCAUCA
B2: chr2:216675367:216675485:-|3pUTR|ENSG00000115461|msi1|FALSE|unique (ssRNA)
RNA: GGGAGUUCUACAGUCCGACGAUCGCCAGGCAGAGGCCAGCCCUCCGUGGUGCACACAGCACGCGCCUCAGUCCAUCCCAUUUUAGUCUUUAAACCCUCAGGAAGUCACAGUCUCCGGACACCACACCACAUGAGCCCAACAGGCAACAGAGGAUUGAGCAUCA
B3: chr15:63775065:63775180:-|CDS|ENSG00000103657|unk|FALSE|unique (ssRNA)
RNA: GGGAGUUCUACAGUCCGACGAUCUGGUUCAGCAGAUGUCCAUUCUGUUAGUGAACGCCCCCGGUCAAGCACUGAUGCACUUAUAGAAAUGGGUGUUCGAACUGGUCUAAGUUUAUUAUUUGCGCUUCUAAGACAAAGUUGGAUCAACAGAGGAUUGAGCAUCA
B4: chr14:77132432:77132533:-|3pUTR|ENSG00000177108|unk|total|mutant (ssRNA)
RNA: GGGAGUUCUACAGUCCGACGAUCUGUGAUUGCUGGACCCAGAGGCAAGAUCUGCAGAGAUGCCUGUGAGAUAUUUGCUUUCCCCGAGGGGAGUGUGGGCAUGGGAGGGGUCUGAAAAUCAGGACCCAACCCAGCCACUGAAGACAACAGAGGAUUGAGCAUCA
B5: chr6:15520333:15520434:+|3pUTR|ENSG00000008083|unk|FALSE|unique (ssRNA)
RNA: GGGAGUUCUACAGUCCGACGAUCCUUGCUGUAGGAUUCAAGCUGUCUUUGCACUAGCUCUAAAGAAGAUUUUCUUCUGGUUUUAGAGAACUAAUUUUGUUUUAGCAUUAAACUGUUGAACUUUUUUUUGUACUUAGAAAACCUCAACAGAGGAUUGAGCAUCA
B6: chr3:25596636:25596694:+|3pUTR|ENSG00000077092|msi1_unk|FALSE|overlapping (ssRNA)
RNA: GGGAGUUCUACAGUCCGACGAUCUCCCCAGUACCUUCAGUUCCAGGAUUUAAAAUGCAAGAAAAAACAUUUUUACUGCUGCUUAGUUUUUGGACUGAAAAGAUAUUAAAACUCAAGAAGGACCAAGAAGUUUUCAUAUGUAUCCAACAGAGGAUUGAGCAUCA
B7: chr7:7234405:7234460:+|CDS|ENSG00000106392|msi1_unk|FALSE|overlapping (ssRNA)
RNA: GGGAGUUCUACAGUCCGACGAUCAAUUUUUUAACCUUCCUCUGUGGAUCAGCAAUAGGAUUUCUUUUAUGUUCUCAGCUAUUUAGUAUUUUGUUGGGAGAAAAGGUUGACACCCAGCCUAAUGUUCUUCAUAAUGAUCCUCAUCAACAGAGGAUUGAGCAUCA
B8: chr2:74214837:74214938:+|3pUTR|ENSG00000065911|msi1_unk|FALSE|overlapping (ssRNA)
RNA: GGGAGUUCUACAGUCCGACGAUCCUGUCCUUUUGAGGCUUAGUCAGUUUAUUGGGAAAAUGUUUAGGAUUAUUCCUUGCUAUUAGUACUCAUUUUAUGUAUGUUACCCUUCAGUAAGUUCUCCCCAUUUUAGUUUUCUAGGACCAACAGAGGAUUGAGCAUCA
B9: ENSG00000137168:stop:overlap|stop_codon|ENSG00000137168|stop_codon|NA|stop_codon (ssRNA)
RNA: GGGAGUUCUACAGUCCGACGAUCCAAACUCCCAGGACCGCCCUGUGGACGACGUGAAGAUCAUUAAGGCAUACCCUUCUGGGUAGACUUGCUACCCUCUUGAGCAGCUCUUCUGAGAUGGCCCCAGUGAACCAGCUUCUAGAUCAACAGAGGAUUGAGCAUCA
B10: chr6:43186014:43186115:+|CDS|ENSG00000112659|msi1|total|mutant (ssRNA)
RNA: GGGAGUUCUACAGUCCGACGAUCCUGCUUUUCUCCUUGGUGAAGCGCUACCUUUGUGUCACGUCCCUCCUGGAUCAGCUGAACCGCAGUCCAGAGCUGGGAGCUGGAGACCAAAGCUCCCCAUGUGCCACAAGAGAGAAAAGCCAACAGAGGAUUGAGCAUCA
B11: ENSG00000147536:stop:overlap|stop_codon|ENSG00000147536|stop_codon|NA|stop_codon (ssRNA)
RNA: GGGAGUUCUACAGUCCGACGAUCUCCGCUACGUCCUCAGCAGCUACUUGCGGUGUCGCCUCAUGAAGUUCCCAAACCAGAUCUAGAUUCUUACGUGUUUCUGAGAGUGAGAGAACGACAAGAAAACAUACUGGUAGAACCAGACAACAGAGGAUUGAGCAUCA
B12: chr2:74214837:74214938:+|3pUTR|ENSG00000065911|msi1_unk|total|mutant (ssRNA)
RNA: B8 RNA with U40C, A41C, U64C, A65C, U83C, A84C, U130C, A131C, U138C, A139C
B13: chr8:22006364:22006465:+|3pUTR|ENSG00000130227|msi1|FALSE|unique (ssRNA)
RNA: GGGAGUUCUACAGUCCGACGAUCUGUUGCUGCUAGUUGUACACAUCUCUAGUUCAGCUCUUGCCCACGGGACACUCAUCAAUUAGGUUUUAUUUUUAUUUCUUUCCUCUACCCCCAGAAACAAGCCUGUUAAUUUUUUUUCCUCAACAGAGGAUUGAGCAUCA
B14: chr8:22006364:22006465:+|3pUTR|ENSG00000130227|msi1|total|mutant (ssRNA)
RNA: B13 RNA with U33C, A34C, U49C, A50C, U83C, A84C
B15: ENSG00000070961:be:win_6151|3pUTR|ENSG00000070961|bound_else_gene|NA|bound_elsewhere_windowed (ssRNA)
RNA: GGGAGUUCUACAGUCCGACGAUCCAAUCACUUUUUCUCUUUUAUCCUCUAACCAAAAAAUUGUUUAAUUUUGCAUCCCAAAUGUUUUUAAUCUUUGUAUAUUUUUUAAAAAUCCUUUUCUCCUCAUCAUUGCCUUUUUUGUGGCAACAGAGGAUUGAGCAUCA
B16: chr13:51761002:51761103:+|3pUTR|ENSG00000139668|unk|FALSE|unique (ssRNA)
RNA: GGGAGUUCUACAGUCCGACGAUCACGGCAAGAUUGUAAUCCUGCUGUAUUCCUCGCCCUCUGUAUUCUAUCCCUUUAAAAACUAGAUAUUUAAACAUUUUAUCCUAAUGUGUUUCAUCAGAACACUUUGCACACUUUCUUACUCAACAGAGGAUUGAGCAUCA
B17: chr19:44386474:44388102:-|CDS|ENSG00000267508|control|control|control (ssRNA)
RNA: GGGAGUUCUACAGUCCGACGAUCGGCAUGUGGUAAGGGCUUCAGUCGUAAUUCAUACCUCCUUGCCCAUCAGAGAGUGCAUAUAGAUGAGACACAGUACACACACUGUGAGCGUGGAAAGGACCUUCUGACUCAUCAAAGACUCAACAGAGGAUUGAGCAUCA
B18: ENSG00000198589:be:win_1001|CDS|ENSG00000198589|bound_else_gene|NA|bound_elsewhere_windowed (ssRNA)
RNA: GGGAGUUCUACAGUCCGACGAUCUCAACACUAGCGAUACCUUUGACAAAUGUUUCCUGGGCUCAUCAGAAACAGCAGAUGCUAAUAGAGUAUUCUGUGGUCAGAUGACUGCAGUUUACCUUUUCAGUGAAGCUCUAAAUGCAGCAACAGAGGAUUGAGCAUCA
B19: chr1:114568131:114568247:-|CDS|ENSG00000116752|unk|total|mutant (ssRNA)
RNA: GGGAGUUCUACAGUCCGACGAUCUUCCCGUUGGGUAUCCCUGGUCAGUAAGAAUUAUGAGAUUGAACGGACUAUUGUUCAGCCCGAAAAUGAAAUCUAUCAAAUUAAGCAGCAACAUGGAGAGGCAAACAAAGAAAACAUCCGCAACAGAGGAUUGAGCAUCA
B20: chr11:85659139:85659240:-|3pUTR|ENSG00000137504|msi1|FALSE|unique (ssRNA)
RNA: GGGAGUUCUACAGUCCGACGAUCGUCUGAUUUAGUAAAAUUUUAAAGCUAAAUAAUCUGAUGACUCUUGAAAGUUUAAUUGGUAGUAUGACAUUUAUGUUUUUUUCCCCCAGACUCACAGCCAAUACAAAGUUUUGAGACUCCCAACAGAGGAUUGAGCAUCA
B21: ENSG00000124766:be:win_2851|3pUTR|ENSG00000124766|bound_else_gene|NA|bound_elsewhere_windowed (ssRNA)
RNA: GGGAGUUCUACAGUCCGACGAUCUAAUCAGAUGCCAUUUUAUAUGUGGACGUAUUUAUACUGGCCAAACAUAUUUUUUCUUUUGUCCCUUUUUUUCUUUCCUUUCUUUUUACUUCCUUUAUUUCUUUAUUCCUUCCUUUUCCUCAACAGAGGAUUGAGCAUCA
B22: chr2:27041412:27041530:+|3pUTR|ENSG00000119777|msi1_unk|FALSE|overlapping (ssRNA)
RNA: GGGAGUUCUACAGUCCGACGAUCACUUCAAAAUGCCCAGCCUGCCCCAAAUGCCUCUAAGCCCCUCCCUGUCCCCUCCCUUGUAGUCCUACUUCUUCCAACUUUCCAUUCCCCAUCAUGCUGGGGGUCUUGGUCACAAGGCUCCAACAGAGGAUUGAGCAUCA

target: T1, UNK ZnF1-6 (called full-length); assay: nsRBNS (natural sequence RNA bind-n-seq); RBNS binding buffer (assumed for nsRBNS): 25 mM Tris pH 7.5, 150 mM KCl, 3 mM MgCl2, 0.01% Triton X-100, 500 ug/ml BSA, 20 U/ml SUPERase-In, 4 C; UNK is unkempt and MSI1 is Musashi-1; names of the RNAs are library labels; protein concentration not given here; high values mean tight binding

Row | Binder | binding signal [enrichment R]
1 | B1 | 1.2
2 | B2 | 2.44
3 | B3 | 0.696
4 | B4 | 0.528
5 | B5 | 3.46
6 | B6 | 0.303
7 | B7 | 2.12
8 | B8 | 12.4
9 | B9 | 0.7
10 | B10 | 0.544
11 | B11 | 33.9
12 | B12 | 0.338
13 | B13 | 41.4
14 | B14 | 2.95
15 | B15 | 4.78
16 | B16 | 28.5
17 | B17 | 0.503
18 | B18 | 0.527
19 | B19 | 0.717
20 | B20 | 1.52
21 | B21 | 8
22 | B22 | 1.6
